Compound activity as filed in PubChem BioAssay.
This excerpt belongs to a sample that is enriched for hits.
LmPK inhibitor: inhibitors of Leishmania mexicana pyruvate kinase; Q27686; actives 0.37% (n = 290,000); purified LmPK, Kinase-Glo ATP luminescence, 1 h; Potency, µM (highest dose often 57.5 µM), most hits filed as inhibitors
Target sequence (Q27686 whole entry, looked up): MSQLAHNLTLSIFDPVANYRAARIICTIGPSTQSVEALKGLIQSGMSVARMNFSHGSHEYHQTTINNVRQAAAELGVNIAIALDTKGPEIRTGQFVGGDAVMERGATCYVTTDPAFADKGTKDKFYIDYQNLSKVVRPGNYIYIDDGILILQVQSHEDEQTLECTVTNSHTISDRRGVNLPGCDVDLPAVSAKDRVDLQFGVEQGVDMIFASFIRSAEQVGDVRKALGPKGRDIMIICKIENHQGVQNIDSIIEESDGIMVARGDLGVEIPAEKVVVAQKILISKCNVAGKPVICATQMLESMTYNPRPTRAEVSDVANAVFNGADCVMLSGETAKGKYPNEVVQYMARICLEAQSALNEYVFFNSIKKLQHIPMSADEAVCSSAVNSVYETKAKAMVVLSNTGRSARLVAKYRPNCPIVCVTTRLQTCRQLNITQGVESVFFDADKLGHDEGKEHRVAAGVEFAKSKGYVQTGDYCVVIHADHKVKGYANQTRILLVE
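qHTS format; LmPK 0.1 nM; substrates PEP 0.5 mM and ADP 0.1 mM. One-hour room-temperature incubation, then coupled luciferase luminescence; 0.5 nM enzyme wells mark activation.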
Sm TGR inh: inhibitors of Schistosoma mansoni thioredoxin glutathione reductase; Q962Y6; purified TGR, DTNB reduction, TNB absorbance 405 nm; Potency, µM (top dose mostly 114 µM), actives largely listed as inhibitors; actives 3% (n = 360,000); AID 485364; also: nearly all actives have a fitted effect of over 60% in size
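TGR 20 nM + NADPH 100 uM (dispensed conc.), cpd preinc 15 min RT; start with NADPH (500 uM addition) then DTNB (15 mM addition). Kinetic TNB absorbance, 405 nm filter. Four-parameter Hill fit across titration.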
FBPA Giardia inh: Giardia lamblia aldolase inhibition; A8B2U2; purified Giardia FBPA; Potency, µM (top dose mostly 59.6 µM), most hits filed as inhibitors; actives 0.71% (n = 290,000); also: nearly all actives have a fitted effect of over 55% in size
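Giardia FBPA (40 nM reagent) was preincubated 10 min at RT with compound (up to 57.5 uM final), then substrate plus GAPDH/TPI/NAD/arsenate coupling system with diaphorase/resazurin was added; resorufin fluorescence (525/598 nm) was read after 20 min.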
Cycloheximide cs: counter-screen hit for Shiga toxin inhibitors, cycloheximide; actives 12% (n = 300,000); cell reporter, cycloheximide protein synthesis inhibition counterscreen; max response, %; in the data active = max response mostly above about 13%, no sharp cut-off; inactive = mostly below about 14%; also: read at 38.3 µM for the half of the compounds with a filed dose
Shiga inhibitor: blocks Shiga toxin action in Vero cells; actives 9.2% (n = 290,000); inhibition, % at 38.7 µM; Vero cells, Shiga toxin protein synthesis inhibition reporter; AID 2315; in the data active = inhibition mostly above about 28%, no sharp cut-off; inactive = mostly below about 43%
TbPYK inhibitor: T. brucei pyruvate kinase inhibition; Q57TT1; TbPYK enzyme, Kinase-Glo Plus ATP luminescence, 45 min; Potency, µM (highest dose often 76.8 µM), hits mostly inhibitors; actives 0.12% (n = 410,000); AID 624173; also: nearly all actives have a fitted effect of over 50% in size
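Luminescence from Kinase-Glo Plus, added after a 45-minute room-temperature reaction, served as the end-point read-out. The enzyme and substrate were preincubated with compound before ADP (130 uM final) initiated turnover. Concentration-effect curves came from normalized qHTS data.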
Hits are given with their value; n = inactive; u = inconclusive; x = not tested or not shown; + = active, no number; [ ] = another dose, or the depositor's remark. Unless noted, calls follow the shape of the dose curve; as a rule, active = well fitted curve in the direction sought with a large enough effect; inconclusive = small, poorly fitted or top-dose-only effect, or another doubt; inactive = no such curve, though single readings can be large; an effect the other way counts as inactive or inconclusive.

SMILES	LmPK inhibitor	Sm TGR inh	FBPA Giardia inh	Cycloheximide cs	Shiga inhibitor	TbPYK inhibitor
O=C(Cn1nnc2ccccc2c1=O)NCCc1ccc(Cl)cc1Cl	n	n	n	n	n	n
COc1ccc(C(=O)NNC(=S)NC(=O)c2ccc(F)cc2)cc1Br	x	x	x	x	x	n
CCC1(CCC(C)C)C(=O)NC(=O)NC1=O	x	x	x	x	x	n
Oc1c(/C=C/C=C/C=Nc2ccccc2)sc(=S)n1Cc1ccccc1	n	11µM	n	25	72	n
CCCCN(CC)CCCNC(=O)c1ccc2c(c1)NC(=O)CN2C	x	22µM	x	x	x	n
O=C(NCc1ccco1)c1ccc2ccccc2n1	n	x	n	n	n	n
CCOc1ccc(CCNC(=O)CCc2cn(Cc3ccc(F)cc3)c3ccccc23)cc1	x	n	x	x	x	n
NS(=O)(=O)c1ccc(N/N=C/c2ccc(O)c(O)c2O)c([N+](=O)[O-])c1	n	u	7.92µM	n	n	n
Cc1noc(C)c1COc1cccc(C(=O)Nc2ccc(OCc3ccccc3)cc2)c1	n	n	n	12	n	n
CCCCCn1c(CN2CCN(c3ccc(OC)cc3)CC2)nc2c1c(=O)[nH]c(=O)n2C	x	n	x	x	x	n
Cc1nn(-c2ccc(N3CCCCC3)nn2)c(C)c1CCC(=O)Nc1ccc(F)c(F)c1	n	n	n	60	103	n
CN(C1=C(N2CCOCC2)C(=O)c2ccccc2C1=O)c1ccccc1	n	25.1µM	u	n	n	n
Nc1c(C(=O)Nc2ccccc2)nnn1-c1ccc2c(c1)OCCO2	n	n	n	34	74	n
CCc1ccc(NC(=O)CC2C(=O)N(c3ccccc3)C(=O)N2C(C)C)cc1 (configuration not stated)	x	n	x	x	x	n
CCCCN(C(=O)c1c(-c2ccccc2)noc1C)c1c(N)n(CCC)c(=O)[nH]c1=O	x	x	x	x	x	n
Cc1c(/C=C/C(=O)c2cccs2)cnn1C	n	n	n	33	96	u
O=C(OCC(=O)N1CCOCC1)c1ccc2ccccc2c1O	x	n	x	x	x	n
COc1ccc(Cl)cc1NC(=O)CC1S/C(=N/N=C2CCCCCC2)NC1=O (configuration not stated)	n	n	x	n	n	n
COc1ccccc1C(=O)OCC(=O)NC1CCCC1	n	n	n	61	64	n
O=C(CCSc1nnc(-c2ccncc2)o1)Nc1ccccc1	n	n	n	n	n	n
CCCN1C=CC(=CC=C(C#N)C#N)C=C1	n	n	n	n	n	n
Cc1c(N=Nc2c(-c3ccc([N+](=O)[O-])cc3)[nH]n(C(N)=S)c2=O)cccc1[N+](=O)[O-]	n	n	n	n	n	n
Cc1ccc(N=Nc2c(C)[nH]n(C(N)=S)c2=O)cc1C	n	n	n	26	158	n
Cc1ccc(S(=O)(=O)CC(=O)Nc2nc3c(C)cccc3s2)cc1	x	n	x	x	x	n[15.4 µM]
Cc1ccc2nc(-c3ccc(SCC(=O)Nc4ccc5c(c4)OCCO5)nc3)[nH]c2c1	n	n	n	107	81	n
SMILES	LmPK inhibitor	Sm TGR inh	FBPA Giardia inh	Cycloheximide cs	Shiga inhibitor	TbPYK inhibitor
O=C(COC(=O)Cc1ccc(Cl)cc1)Nc1ccc(OC(F)F)cc1	n	n	n	n	n	n
COc1ccc(/C=C/C(=O)c2cc3c(cc2N)OCO3)cc1	u	n	n	33	80	n
CCc1ccccc1NC(=O)CNC(=O)c1n[nH]c(=O)c2ccccc12	x	n	x	x	x	n
Cc1cccc(NC(=S)N2CCCCC2)c1	n	n	n	n	n	n
COCCCn1c(-c2ccc(Cl)cc2)n[nH]c1=S	u	n	n	n	n	u
C=C(c1ccccc1)c1ccc(N(C)C)cc1	n	u	n	n	n	n
COC1c2ccccc2C(=O)N1CCc1ccc(Cl)cc1 (configuration not stated)	n	n	n	16	41	n
Cc1nc(NC(=O)c2cccnc2)ccc1Br	n	n	n	31.8	57.5	n
O=C(Nc1ccc(-c2nc3cccnc3s2)cc1)c1ccc(Br)o1	n	n	n	47.0	52.6	n
O=C(O)CCc1ccc(-c2ccc(Cl)cc2)n1CC(=O)O	n	44.7µM	u	n	n	n
CCn1c(=O)cc(OCC(=O)NCc2ccc(C)o2)c2ccccc21	n	35.5µM	n	n	n	n
Cc1ccccc1NC(=O)CCl	n	22µM	n	n	n	n
CC(C)=CC(=O)Nc1ccc(Br)cc1	n	n	n	58	74	n
CC(C)[C@H](NC(=O)N1c2ccccc2NC(=O)[C@@H]1C(C)C)C(=O)N1CCC(C(=O)O)CC1	n	n	n	8.9	n	n
Cc1ccc(N2C(N)=C(C#N)C(c3cccnc3)C3=C2CCCC3=O)cc1 (configuration not stated)	n	n	n	n	n	n
CCN(CC)/C(Sc1ccccc1)=C(\C(Cl)=C(Cl)Cl)[N+](=O)[O-]	n	22µM	n	n	n	n
Cc1cc(C(=O)NC(=S)Nc2cccc(NC(=O)C(C)C)c2)ccc1[N+](=O)[O-]	n	n	u	35.6	n	n
CC(C)N1CC=C2C(C#N)=C(N)C(C#N)(C#N)[C@H](c3ccoc3)[C@H]2C1	n	u	u	n	n	x
COC(=O)c1cccc(CSc2nc3ccccc3[nH]2)c1	n	n	n	39.2	92.5	n
Cc1nc(S(=O)(=O)c2ccc(Cl)cc2Cl)nc2c1CCC2	n	25.1µM	n	n	n	n
Cc1cs/c(=N/C(=S)Nc2ccccc2)n1C	n	n	n	100.8	142.6	n
COC(=O)c1sc2cccc(F)c2c1S(=O)(=O)Nc1cc(OC)cc(OC)c1	x	n	x	x	x	n
CC1CCN(S(=O)(=O)c2cn(CC(=O)Nc3ccc(F)cc3)c(=O)c3ccccc23)CC1	x	n	x	x	x	n
O=c1n(Cc2ccccc2)nc2n1-c1ccccc1SC2	n	n	n	28	49	n
COc1cccc(NC(=O)c2ccc3nsnc3c2)c1	n	n	n	28	78	n
Cc1ccc(-c2nn(-c3ccccc3)cc2/C=N/NS(=O)(=O)c2ccccc2)cc1	n	n	n	36	n	n
COc1cccc(NC(=O)Cc2csc(COc3cccc(C)c3)n2)c1	x	n	x	x	x	n
CCc1ccc(S(=O)(=O)c2nnn3c2nc(Nc2ccc(NC(C)=O)cc2)c2sccc23)cc1	x	n	x	x	x	n
CC1=CC(C)(C)Nc2ccccc21	n	n	u	n	n	n
